From PubChem
mHTT CaM bind: mutant huntingtin-calmodulin interaction inhibitors – biochemical, AlphaScreen, primary screen; P42858; AlphaScreen His-mHTT/GST-CaM binding, luminescence; inhibition, % at 15 µM; 190,000 compounds, 3.6% hits; AID 1671202, 2021;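 also: 0% = both proteins with DMSO and 100% = one protein alone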
Pf apPOL block: Pf-apPOL inhibitors, biochemical, fluorescence. Plasmodium falciparum apicoplast DNA polymerase (apPOL). Recombinant Pf-apPOL, molecular beacon fluorescence, 1.5 h. inhibition, % at 10 µM. 210,000 compounds, 0.25% hits
* hit, by the source's call; nt = no result given; ! = a repeat was not active. Shown are actives, neighbours in structure and some others; about 3.5% of the full set was active somewhere. Rule as the data show it: active = inhibition above about 50%; inactive = the rest.

SMILES	mHTT CaM bind	Pf apPOL block
COc1ccc(NC(=O)/C(C#N)=C/c2cc(C)n(-c3ccc(F)cc3)c2C)cc1	1	0
O=C(c1cnccn1)N1CCCC1c1nc(-c2ccc(F)cc2F)no1 (stereo unspecified)	-1	-5
Cc1cc(S(=O)(=O)O)ccc1N1N=C(C(=O)O)CC1=O	22	-13
CCc1ccc(CNC(=O)CC2CCN(S(=O)(=O)c3c(C)noc3C)CC2)cc1	3	-6
CCCC(=O)N1CCCC(c2ccnc(-c3ccccc3)n2)C1 (stereo unspecified)	10	-2
C=CCNC(=O)c1oc2ccc(S(=O)(=O)N3CC(C)CC(C)C3)cc2c1C (stereo unspecified)	77*	-14
N#Cc1c(SCC(=O)c2ccc(Cl)s2)sc2c(O)cc(=O)[nH]c12	63*	nt
Oc1ccc(I)cc1C=Nc1cc(Cl)ccc1O	38	-7
CN(CCNC(=O)CC1CCN(C(=O)C2CCCCC2)CC1)Cc1ccccc1	-3	-6
COc1cc(O)c(C(CCN2CCCC2)c2ccc3c(c2)OCO3)c(OC)c1 (stereo unspecified)	31	-2
Cc1c(Cc2ccccc2)sc(N)c1C(N)=O	75*	-6
O=c1c(NCC2CCCCC2)nc2ccncc2n1Cc1ccccc1	2	-4
CCOC(=O)ON1C(=O)c2ccccc2N2COc3ccccc3C12 (stereo unspecified)	100*	nt
CCCCN1C(=O)CN(C2CCCCC2)C(=O)C1c1ccc(OCCC)c(OC)c1 (stereo unspecified)	53*	-10
NC(Cc1c[nH]c2ccc(O)cc12)C(=O)O (stereo unspecified)	nt	-2
Fc1ccc(F)c(-c2nc(-c3ccc(-n4cccn4)nc3)no2)c1	-9	2
Cc1ccc(OCC(=O)N2CCCCC2CCN2CCCCC2)cc1C (stereo unspecified)	54*	-7
Cn1cc(-c2ccncc2)cc1C(=O)N1CCOCC1	-2	1
CC1CCN(C(=O)COc2ccc(C(C)C)cc2)CC1	-10	0
Cc1ccccc1CN1Cc2cccc3c2[C@H](C=CC3)CC1=O	100*	-3
O=C(O)C1Cc2c([nH]c3ccccc23)C(c2cc(Br)ccc2O)N1 (stereo unspecified)	57*	-3
CC(=O)N1CCc2cc(Br)cc(S(=O)(=O)NCCc3cccc(C)c3)c21	55*	-7
COc1ccc(C2C3=C(CCCC3=O)Nc3nc(SCc4ccccc4)[nH]c(=O)c32)cc1OC (stereo unspecified)	17	-4
Cc1ccc(C2C3=C(Nc4ncnn42)c2ccccc2OC3c2ccc(F)cc2)cc1 (stereo unspecified)	51*	-5
CCn1cc(CC(=O)N2CCN(c3ccccc3)CC2)c2cccnc21	13	-5
SMILES	mHTT CaM bind	Pf apPOL block
CC1(c2ccc(Cl)cc2)CC(C)(C)N(C(=O)c2cccnc2)c2ccccc21 (stereo unspecified)	48	4
CCCc1nn(-c2ccc(Cl)c(Cl)c2)c(C(C)C)c1C(=O)N1CCOCC1	62*	0
Cn1cnc2c1CN(C(=O)c1ccc(Br)o1)CC2	0	0
COc1cc(CN2CCc3ccccc3C2)cc(I)c1O	6	-1
O=C(Cc1c[nH]c2ccccc12)N(CC1CCCO1)C1(C(=O)NC2CCCC2)CCCCC1 (stereo unspecified)	67*	-7
O=C(NCc1cccc(C(F)(F)F)c1)C1CCN(c2cncnc2N2CCOCC2)CC1	3	-3
Cc1ccc(NC(=O)COc2ccc(Br)cc2)cc1	-16	80*
Cc1ccc2c(c1)c1c3n2CCN(C(=O)CN2CCN(C(=O)c4ccco4)CC2)C3CCC1 (stereo unspecified)	57*	-1
O=C(O)c1[nH]c2ccccc2c1CC(=O)N1CCN(c2ccc([N+](=O)[O-])cc2)CC1	7	-3
COc1ccc(CC(=O)N2CCCC2c2ccccc2C)cc1 (stereo unspecified)	-4	-1
O=C(NC1CCCCC1)c1nc(-c2ccc(N3CCCC3)cc2)no1	-10	-4
O=C(CCC1CCCC1)Nc1ccc(CC(=O)NC2CC2)cc1	-16	-5
Cc1ccc(-c2csc(NC(=O)c3ccc(Br)s3)n2)o1	13	0
COc1ccc(C(Nc2cccc(C)n2)c2ccc3ccc(C)nc3c2O)cc1C (stereo unspecified)	89*	-92
CCN(CC)C(=O)CC[C@H]1CC[C@]2(CCCN(C(=O)c3ccno3)C2)O1	-6	-9
